Laboratory results as given in PubChem BioAssay (NCI).
Several values for one entry are separate records, joined by “and”; a condition that tells them apart may be missing. Equal entries are not always repeated. Compounds without any hit were thinned out: in the full panel of roughly 83,000, 20% have a hit.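 In brief: 96-well plates, 48 h treatment, single concentration, percent growth endpoint.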 Activity calls are given as the source filed them. The calls were made as follows: active = growth percent below 10; inactive = the rest.

Legend:
Assay in all cases: NCI-60 one-dose screen, 48 h (100 = growth as untreated, 0 = no growth, -100 = all killed)
Settings in all cases: 10 µM unless noted
HCT-15 colon = system: HCT-15 colon
HT29 colon = system: HT29 colon
SNB-75 CNS = system: SNB-75 CNS
SNB-19 CNS = system: SNB-19 CNS
U251 CNS = system: U251 CNS
PC-3 prostate = system: PC-3 prostate
SK-MEL-5 melanoma = system: SK-MEL-5 melanoma
UACC-62 melanoma = system: UACC-62 melanoma
LOX IMVI melanoma = system: LOX IMVI melanoma
SK-MEL-28 melanoma = system: SK-MEL-28 melanoma
SK-MEL-2 melanoma = system: SK-MEL-2 melanoma
EKVX NSCLC = system: EKVX NSCLC
SN12C renal = system: SN12C renal
UO-31 renal = system: UO-31 renal
TK-10 renal = system: TK-10 renal
ACHN renal = system: ACHN renal
CAKI-1 renal = system: CAKI-1 renal
A498 renal = system: A498 renal
CCRF-CEM leukemia = system: CCRF-CEM leukemia
MOLT-4 leukemia = system: MOLT-4 leukemia

| Structure (SMILES) | growth (HCT-15 colon) | growth (HT29 colon) | growth (SNB-75 CNS) | growth (SNB-19 CNS) | growth (U251 CNS) | growth (PC-3 prostate) | growth (SK-MEL-5 melanoma) | growth (UACC-62 melanoma) | growth (LOX IMVI melanoma) | growth (SK-MEL-28 melanoma) | growth (SK-MEL-2 melanoma) | growth (EKVX NSCLC) | growth (SN12C renal) | growth (UO-31 renal) | growth (TK-10 renal) | growth (ACHN renal) | growth (CAKI-1 renal) | growth (A498 renal) | growth (CCRF-CEM leukemia) | growth (MOLT-4 leukemia) |
| --- | --- | --- | --- | --- | --- | --- | --- | --- | --- | --- | --- | --- | --- | --- | --- | --- | --- | --- | --- | --- |
| CCNC(=O)Nc1ccc(-c2nc3c(c(N4CCOC[C@@H]4C)n2)CCN(C2COC2)C3)cc1 | 60.3% (inactive) and 15.9% (inactive) | 49.7% (inactive) and 15.9% (inactive) | 22.9% (inactive) and -33.2% (active) | 59.2% (inactive) and 15.7% (inactive) | 55.9% (inactive) and 7.52% (active) | 26.6% (inactive) and 12.6% (inactive) | 22.4% (inactive) and -26.4% (active) | 9.26% (active) and -20.5% (active) | 33.9% (inactive) and 1.39% (active) | 25.1% (inactive) and -5.25% (active) | 41.7% (inactive) | 46.8% (inactive) and 17.4% (inactive) | 36.1% (inactive) and 14.7% (inactive) | 21.8% (inactive) and -6.18% (active) | 44.4% (inactive) and -22.3% (active) | 34.6% (inactive) and 7.24% (active) | 67.1% (inactive) and 0.578% (active) | -24.1% (active) and -36.2% (active) | 52.8% (inactive) and 12.2% (inactive) | 52.2% (inactive) and 8.79% (active) |
| O[C@H](c1cc(C(F)(F)F)nc2c(C(F)(F)F)cccc12)[C@@H]1CCCCN1 | 70.8% (inactive) and 82.5% (inactive) | 47.5% (inactive) | 29.7% (inactive) and 46.3% (inactive) | 60.1% (inactive) and 65.9% (inactive) | 42.6% (inactive) and 45.9% (inactive) | 42.7% (inactive) and 45% (inactive) | 84.9% (inactive) and 74.2% (inactive) | 70.5% (inactive) and 67.8% (inactive) | 11.6% (inactive) and 7.96% (active) | 94.4% (inactive) and 88.8% (inactive) | 73.6% (inactive) and 52.5% (inactive) | 65.5% (inactive) and 82.8% (inactive) | 65.9% (inactive) and 55.1% (inactive) | 50.5% (inactive) and 31.7% (inactive) | 56.9% (inactive) and 63.8% (inactive) | 40.1% (inactive) and 45.8% (inactive) | 72.7% (inactive) and 50.9% (inactive) | 67% (inactive) and 52% (inactive) | 76.5% (inactive) and 71.6% (inactive) | 32.7% (inactive) |
| NS(=O)(=O)c1cc2c(cc1Cl)NC(C(Cl)Cl)NS2(=O)=O (stereo not given) | 95.3% (inactive) and 101% (inactive) | 101% (inactive) and 114% (inactive) | 77.7% (inactive) and 114% (inactive) | 104% (inactive) and 105% (inactive) | 86.5% (inactive) and 104% (inactive) | 99% (inactive) and 99.8% (inactive) | 99.7% (inactive) and 102% (inactive) | 103% (inactive) | 98.6% (inactive) and 99.9% (inactive) | 99.8% (inactive) and 115% (inactive) | 104% (inactive) and 135% (inactive) | 89.3% (inactive) and 110% (inactive) | 93.2% (inactive) and 103% (inactive) | 90.7% (inactive) and 87.4% (inactive) | 98.5% (inactive) and 121% (inactive) | 96.7% (inactive) and 92.4% (inactive) | 98.8% (inactive) and 95.4% (inactive) | 97.6% (inactive) and 96.2% (inactive) | 89.2% (inactive) and 92.5% (inactive) | 95.1% (inactive) and 92.4% (inactive) |
| CC(=O)Oc1cc(C(=O)O)cc(OC(C)=O)c1OC(C)=O | 107% (inactive) and 101% (inactive) | 114% (inactive) and 96.5% (inactive) | 88.1% (inactive) and 90.2% (inactive) | 93.4% (inactive) and 108% (inactive) | 93.1% (inactive) and 105% (inactive) | 93.4% (inactive) and 95.5% (inactive) | 99.5% (inactive) and 101% (inactive) | 93.7% (inactive) and 103% (inactive) | 96.3% (inactive) and 96% (inactive) | 115% (inactive) and 99.3% (inactive) | 119% (inactive) and 107% (inactive) | 84.3% (inactive) and 105% (inactive) | 93.9% (inactive) and 99.7% (inactive) | 96.7% (inactive) and 98.2% (inactive) | 115% (inactive) and 102% (inactive) | 112% (inactive) and 98.3% (inactive) | 99.5% (inactive) and 95.5% (inactive) | 73.8% (inactive) | 101% (inactive) and 104% (inactive) | 116% (inactive) and 94.1% (inactive) |
